From PubChem BioAssay (Tox21)
Several values for one entry are separate records, joined by “and”; a condition that tells them apart may be missing. Equal values may be shown once. Results filed as inconclusive are left out. A call without a number means that no potency is given here. More than one record can exist for a structure, and the calls need not agree. Activity calls are given as the source filed them. Unless noted, calls come from the whole dose curve; as a rule, active = well fitted curve in the direction sought with a large enough effect in the repeat runs; inconclusive = weak or mixed curves; inactive = no such curve, though single readings can be large; an effect the other way counts as inactive or inconclusive.

Key:
[1] = qHTS assay to identify small molecule agonists of the estrogen receptor alpha (ER-alpha) signaling pathway in the presence of an antagonist - cell viability counter screen (AID 1259386);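 note: series mostly up to about 92 µM; cells exposed to compounds for 22 h at 37 °C before the viability read; nearly all actives have a fitted effect of over 30% in size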
Summary of the method: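 Using estrogen-depleted VM7Luc4E2 cells, the 15-concentration compound series was applied together with 10.0nM ICI-182,780 and incubated 22hr at 37C/5% CO2. Cell viability was then scored by CellTiter-Fluor.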

[2] = target: Progesterone receptor (Homo sapiens) (UniProt P06401); assay: qHTS assay to identify small molecule agonists of the progesterone receptor (PR) signaling pathway (AID 1346784; calls by dose curve; note: nearly all actives have a fitted effect of over 30% in size)
Summary of the method: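 Seed PR-UAS-bla HEK 293T cells (2% charcoal-stripped FBS), incubate 6 hr at 37C; add compounds in DMSO, 16 hr at 37C; add LiveBLAzer B/G substrate, 2 hr RT; read fluorescence intensity.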

[3] = target: Progesterone receptor (Homo sapiens) (UniProt P06401); assay: qHTS assay to identify small molecule antagonists of the progesterone receptor (PR) signaling pathway (AID 1346795; active = well fitted inhibition curve with a large enough effect in the signal ratio in the repeat runs, not every such curve was filed as active; the % refers to the signal ratio; note: potency is the fitted concentration of half-maximal effect)
Summary of the method: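 Screening used a GripTite HEK293T line with PR-responsive UAS-beta-lactamase. Cells were challenged with compound in the presence of 1 nM R5020 final for 16 hr at 37C; B/G FRET substrate, 2 hr room temperature, fluorescence.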

[4] = qHTS assay to identify small molecule antagonists of the progesterone receptor (PR) signaling pathway - cell viability counter screen (AID 1346798); note: nearly all actives have a fitted effect of over 50% in size; note: potency is the fitted concentration of half-maximal effect
Summary of the method: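 Measures cytotoxicity in parallel with the PR antagonist reporter read: HEK293T PR-UAS-bla cells get compound and R5020 for 16 hr, and remaining viable cells are quantified by CellTiter-Glo luminescence.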

[5] = qHTS assay to identify small molecule agonists of the progesterone receptor (PR) signaling pathway - cell viability counter screen (AID 1346799; calls by dose curve; note: nearly all actives have a fitted effect of over 45% in size; note: potency is the fitted concentration of half-maximal effect)
Summary of the method: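 Using the same plates as the PR reporter screen, HEK293T PR-UAS-bla cells received compounds for 16 hr at 37C and were then lysed with CellTiter-Glo; luminescence was read 30 min later at room temperature.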

[6] = qHTS assay to identify small molecule antagonists of the TGF-beta/Smad signaling pathway - cell viability counter screen (AID 1346824); note: nearly all actives have a fitted effect of over 50% in size
Summary of the method: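 SBE-bla HEK 293T cells, incubated overnight, then compound plus 0.25 ng/mL TGF-beta1 (stock added) for 5 hr at 37 C. Viability was read in the same wells by CellTiter-Glo luminescence after 30 min at room temperature.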

[7] = qHTS assay to identify small molecule agonists of the TGF-beta/Smad signaling pathway - cell viability counter screen (AID 1346829); note: top concentration of the series differs between compounds; nearly all actives have a fitted effect of over 45% in size
Summary of the method: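 After overnight seating at 37 C and 5% CO2, reporter cells got compounds for 5 hr and FRET substrate for 2 hr; cell viability then came from CellTiter-Glo luminescence.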

[8] = qHTS assay to identify small molecule agonists of the TGF-beta/Smad signaling pathway (AID 1346859; active = well fitted activation curve with a large enough effect in the signal ratio in the repeat runs, not every such curve was filed as active; the % refers to the signal ratio; note: series mostly up to about 77 µM)
Summary of the method: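 Beta-lactamase reporter activity downstream of Smad binding elements was measured in stably transfected HEK 293T cells; compounds were incubated for 5 hr, substrate for 2 hr at room temperature.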

[9] = target: Thyrotropin-releasing hormone receptor (Homo sapiens) (UniProt P34981); assay: qHTS assay to identify small molecule antagonists of the thyrotropin-releasing hormone receptor (TRHR) signaling pathway (AID 1346877; active = well fitted inhibition curve with a large enough effect in the repeat runs, not every such curve was filed as active; note: series mostly up to about 51 µM)
Summary of the method: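 Calcium signal in dye-loaded TRHR/HEK293 cells; compounds added 5 min before TRH (1 nM final); fluorescence monitored 3 min at 1 s steps.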

[10] = target: Thyrotropin-releasing hormone receptor (Homo sapiens) (UniProt P34981); assay: qHTS assay to identify small molecule agonists of the thyrotropin-releasing hormone receptor (TRHR) signaling pathway (AID 1346891; calls by dose curve;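 note: HEK293 cells expressing TRHR with calcium dye readout; series mostly up to about 58 µM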)
Summary of the method: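 Overnight-plated (18 h, 37 °C, 5% CO2) TRHR-Hek293 cells; 2 h calcium dye at 37 °C; compound in DMSO; 3-min kinetic fluorescence read.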

[11] = Human pregnane X receptor (PXR) small molecule agonists, qHTS cell viability counter screen (AID 1346977); note: nearly all actives have a fitted effect of over 50% in size; note: potency is the fitted concentration of half-maximal effect
Summary of the method: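 After a 5hr pre-incubation, PXR-Luc HepG2 cells received compounds plus positive control in DMSO and were kept 24hr at 37C. Cell viability was quantified by fluorescence from CellTiter-Fluor added for the final hour.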

[12] = Caspase-3/7 induction in HepG2 cells by small molecules, qHTS assay (AID 1346978); note: nearly all actives have a fitted effect of over 15% in size
Summary of the method: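 Wild-type HepG2 cells, 2,000/well, settled 5 hr at 37 C and 5% CO2, then compound-treated for 17 hr; caspase-3/7 activity read by luminescent Caspase-Glo 3/7 after 30 min at room temperature.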

[13] = Caspase-3/7 induction in CHO-K1 cells by small molecules, qHTS cell viability counter screen (AID 1346979); note: nearly all actives have a fitted effect of over 35% in size; note: potency is the fitted concentration of half-maximal effect
Summary of the method: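 Multiplexed with Caspase-Glo 3/7 in CHO-K1 cells, this counter screen added CellTiter-Fluor after 16hr of compound exposure and recorded fluorescence 1hr later.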

[14] = Caspase-3/7 induction in CHO-K1 cells by small molecules, qHTS assay (AID 1346980); note: nearly all actives have a fitted effect of over 15% in size
Summary of the method: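 Wild-type CHO-K1 cells exposed to compounds for 17hr at 37 C, 5% CO2. Caspase-3/7 activity then measured by Caspase-Glo 3/7 luminescence after 30min at room temperature.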

[15] = Caspase-3/7 induction in HepG2 cells by small molecules, qHTS cell viability counter screen (AID 1346981); note: series mostly up to about 92 µM; nearly all actives have a fitted effect of over 30% in size
Summary of the method: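 After a 5-hr attachment period at 37 C and 5% CO2, wild-type HepG2 cells received compounds in DMSO. Sixteen hours later CellTiter-Fluor was dispensed and the fluorescent signal quantified after a further hour.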

[16] = target: Nuclear receptor subfamily 1 group I member 2 (Homo sapiens) (UniProt O75469); assay: Human pregnane X receptor (PXR) small molecule agonists, qHTS assay (AID 1346982); note: nearly all actives have a fitted effect of over 35% in size; note: potency is the fitted concentration of half-maximal effect
Summary of the method: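 Tox21 qHTS; PXR-Luc HepG2; compounds pinned from DMSO; 24 hr, 37 C; ONE-Glo luciferase detection, 30 min room temperature.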

[17] = target: Acetylcholinesterase (Homo sapiens) (UniProt P22303); assay: Acetylcholinesterase (AChE) small molecule antagonists: colormetric cell-based qHTS assay (AID 1347395; calls by dose curve; note: nearly all actives have a fitted effect of over 30% in size; note: potency is the fitted concentration of half-maximal effect)
Summary of the method: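 In this cell-based qHTS, attached SH-SY5Y cells were treated with test chemicals for 30 min, after which acetylthiocholine hydrolysis was followed by DTNB colour development over 90 min at 37 C.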

[18] = target: Nuclear receptor subfamily 1 group I member 2 (Rattus norvegicus) (UniProt Q9R1A7); assay: Rat pregnane X receptor (rPXR) activation by small molecules, qHTS assay (AID 1346983); details: rPXR luciferase reporter cells, One-Glo luminescence, 24 h; stronger effect = higher value; note: nearly all actives have a fitted effect of over 20% in size
Summary of the method: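 Cell-based rPXR activation assay: rPXR cells, 2,000 per well, rested 5hr at 37 C, then exposed to compounds in DMSO for 24 hr at 37 C. Luciferase activity read by One-Glo luminescence after 30 min at room temperature.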

[19] = target: Nuclear receptor subfamily 1 group I member 2 (Homo sapiens) (UniProt O75469); assay: CYP3A4 induction through human pregnane X receptor (PXR) by small molecules, qHTS assay (AID 1346984); note: nearly all actives have a fitted effect of over 40% in size
Summary of the method: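 Cells (DPX-2; HepG2 with PXR element plus CYP3A4-promoter luciferase) settled 5hr, then were treated 24hr at 37C. A 3hr, 3uM-final Luciferin-IPA step preceded luminescence measurement with One-Glo.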

[20] = target: Nuclear receptor subfamily 1 group I member 2 (Homo sapiens) (UniProt O75469); assay: Human pregnane X receptor (PXR) activation by small molecules, qHTS assay (AID 1346985); note: nearly all actives have a fitted effect of over 40% in size
Summary of the method: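 DPX-2 cells (HepG2 co-transfected with a PXR response element and a CYP3A4-promoter luciferase construct) were seeded at 2,000 per well, rested 5 hr at 37C, then exposed to DMSO-dissolved compounds for 24 hr. Activation was read as luciferase luminescence.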

Thyrotropin-releasing hormone receptor (Homo sapiens), sequence (P34981 whole entry, looked up): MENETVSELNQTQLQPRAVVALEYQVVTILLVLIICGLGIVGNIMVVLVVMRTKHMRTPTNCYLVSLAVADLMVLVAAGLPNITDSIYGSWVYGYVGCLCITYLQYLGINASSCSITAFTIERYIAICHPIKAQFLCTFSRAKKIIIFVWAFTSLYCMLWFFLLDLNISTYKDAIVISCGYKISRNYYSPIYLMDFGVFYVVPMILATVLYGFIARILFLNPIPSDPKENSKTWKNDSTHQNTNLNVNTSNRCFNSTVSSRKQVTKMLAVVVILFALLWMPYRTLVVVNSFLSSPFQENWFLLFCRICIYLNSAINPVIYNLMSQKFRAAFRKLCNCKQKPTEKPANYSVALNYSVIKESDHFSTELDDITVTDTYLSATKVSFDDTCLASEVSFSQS
Progesterone receptor (Homo sapiens), sequence (P06401 whole entry, looked up): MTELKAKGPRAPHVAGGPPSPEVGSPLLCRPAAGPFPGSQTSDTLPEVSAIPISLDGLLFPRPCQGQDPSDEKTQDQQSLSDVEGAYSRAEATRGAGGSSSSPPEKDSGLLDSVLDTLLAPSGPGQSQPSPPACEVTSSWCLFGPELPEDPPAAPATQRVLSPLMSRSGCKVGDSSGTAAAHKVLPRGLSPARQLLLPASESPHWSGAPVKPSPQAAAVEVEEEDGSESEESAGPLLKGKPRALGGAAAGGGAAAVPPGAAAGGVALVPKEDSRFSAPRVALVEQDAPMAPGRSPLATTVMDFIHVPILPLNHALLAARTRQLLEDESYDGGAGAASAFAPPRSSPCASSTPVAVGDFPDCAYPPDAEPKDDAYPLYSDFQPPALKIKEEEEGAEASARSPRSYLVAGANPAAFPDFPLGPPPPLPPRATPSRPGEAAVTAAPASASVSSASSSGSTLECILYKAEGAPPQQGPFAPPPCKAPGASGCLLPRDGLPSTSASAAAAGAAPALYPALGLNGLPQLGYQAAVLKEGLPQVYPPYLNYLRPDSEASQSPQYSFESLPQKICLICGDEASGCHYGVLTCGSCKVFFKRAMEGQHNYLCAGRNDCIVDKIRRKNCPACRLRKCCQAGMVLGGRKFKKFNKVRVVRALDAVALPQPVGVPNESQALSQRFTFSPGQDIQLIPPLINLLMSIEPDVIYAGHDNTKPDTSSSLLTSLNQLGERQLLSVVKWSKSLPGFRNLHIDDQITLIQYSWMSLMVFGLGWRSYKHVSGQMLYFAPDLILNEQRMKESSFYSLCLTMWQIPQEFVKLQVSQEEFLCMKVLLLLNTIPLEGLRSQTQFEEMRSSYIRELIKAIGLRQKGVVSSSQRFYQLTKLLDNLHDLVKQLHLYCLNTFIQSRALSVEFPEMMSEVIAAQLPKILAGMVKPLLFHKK
Acetylcholinesterase (Homo sapiens), sequence (P22303 whole entry, looked up): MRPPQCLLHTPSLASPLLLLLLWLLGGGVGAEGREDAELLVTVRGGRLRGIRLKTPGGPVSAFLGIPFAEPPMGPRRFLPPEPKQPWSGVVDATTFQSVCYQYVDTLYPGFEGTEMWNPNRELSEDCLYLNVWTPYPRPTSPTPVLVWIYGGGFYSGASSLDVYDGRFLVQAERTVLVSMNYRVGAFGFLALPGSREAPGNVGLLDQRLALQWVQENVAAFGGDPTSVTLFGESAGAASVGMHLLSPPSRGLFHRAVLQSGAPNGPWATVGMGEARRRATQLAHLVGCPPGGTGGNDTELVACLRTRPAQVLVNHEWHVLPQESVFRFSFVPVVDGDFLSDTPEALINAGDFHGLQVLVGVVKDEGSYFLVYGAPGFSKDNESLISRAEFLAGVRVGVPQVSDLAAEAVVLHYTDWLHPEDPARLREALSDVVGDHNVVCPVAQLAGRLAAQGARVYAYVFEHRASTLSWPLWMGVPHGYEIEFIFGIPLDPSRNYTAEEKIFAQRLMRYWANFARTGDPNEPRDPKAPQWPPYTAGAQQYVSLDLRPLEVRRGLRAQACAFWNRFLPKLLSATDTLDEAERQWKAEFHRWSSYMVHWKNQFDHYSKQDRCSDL
Nuclear receptor subfamily 1 group I member 2 (Homo sapiens), sequence (O75469 whole entry, looked up): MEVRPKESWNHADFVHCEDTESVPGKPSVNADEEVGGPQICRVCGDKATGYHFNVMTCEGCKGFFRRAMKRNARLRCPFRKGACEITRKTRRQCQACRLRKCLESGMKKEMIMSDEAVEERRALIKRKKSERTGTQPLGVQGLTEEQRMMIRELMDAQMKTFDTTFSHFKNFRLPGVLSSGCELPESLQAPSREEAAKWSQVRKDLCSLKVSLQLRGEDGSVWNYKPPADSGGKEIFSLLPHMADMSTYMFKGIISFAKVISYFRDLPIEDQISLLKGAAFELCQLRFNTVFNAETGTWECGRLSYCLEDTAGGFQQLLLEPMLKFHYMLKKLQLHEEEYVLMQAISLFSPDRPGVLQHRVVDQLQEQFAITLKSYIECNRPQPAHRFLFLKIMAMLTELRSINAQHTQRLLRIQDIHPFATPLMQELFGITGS
Nuclear receptor subfamily 1 group I member 2 (Rattus norvegicus), sequence (Q9R1A7 whole entry, looked up): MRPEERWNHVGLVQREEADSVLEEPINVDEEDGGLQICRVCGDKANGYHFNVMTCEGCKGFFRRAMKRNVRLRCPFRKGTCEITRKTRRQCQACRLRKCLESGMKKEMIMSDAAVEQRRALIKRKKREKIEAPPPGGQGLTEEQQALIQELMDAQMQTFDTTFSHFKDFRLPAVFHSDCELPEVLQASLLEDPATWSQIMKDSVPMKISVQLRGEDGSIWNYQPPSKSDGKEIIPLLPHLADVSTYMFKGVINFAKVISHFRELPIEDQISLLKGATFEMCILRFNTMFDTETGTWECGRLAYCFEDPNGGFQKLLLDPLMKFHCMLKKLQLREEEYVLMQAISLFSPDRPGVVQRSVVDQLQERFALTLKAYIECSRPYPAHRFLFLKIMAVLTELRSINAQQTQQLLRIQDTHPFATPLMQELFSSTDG

N#CS
Potency [1]: inactive | Potency [2]: inactive | Potency [3]: inactive | Potency [4]: inactive | Potency [5]: inactive | Potency [6]: inactive | Potency [7]: inactive | Potency [8]: inactive | Potency [9]: inactive | Potency [10]: inactive | Potency [11]: inactive | Potency [12]: inactive | Potency [13]: inactive | Potency [14]: inactive | Potency [15]: inactive

O=[N+]([O-])O
Potency [1]: inactive | Potency [2]: inactive | Potency [3]: inactive | Potency [4]: inactive | Potency [5]: inactive | Potency [6]: inactive | outcome [6]: inactive | Potency [7]: inactive | Potency [8]: inactive | Potency [11]: inactive | Potency [12]: inactive | Potency [13]: inactive | Potency [14]: inactive | Potency [15]: inactive

O=C(O)CCl
Potency [1]: inactive | Potency [2]: inactive | Potency [3]: inactive | Potency [4]: inactive | Potency [5]: inactive | Potency [6]: inactive | Potency [7]: inactive | Potency [8]: inactive | Potency [9]: inactive | Potency [10]: inactive | Potency [11]: inactive | Potency [12]: inactive | Potency [13]: inactive | Potency [14]: inactive | Potency [15]: inactive | Potency [16]: inactive | Potency [17]: inactive

CCNc1nc(Cl)nc(NCC)n1
Potency [1]: inactive | Potency [2]: inactive | Potency [3]: inactive | Potency [4]: inactive | Potency [5]: inactive | Potency [6]: inactive | Potency [7]: inactive | Potency [8]: inactive | Potency [9]: inactive | Potency [10]: inactive | Potency [11]: inactive | Potency [12]: inactive | Potency [13]: inactive | Potency [14]: inactive | Potency [15]: inactive | Potency [16]: inactive | max activation [18]: -2% (inactive) | outcome [19]: inactive | Potency [20]: inactive | Potency [17]: 31.9 µM (active) and inactive

C=CCOC(Cn1ccnc1)c1ccc(Cl)cc1Cl (configuration not stated)
Potency [1]: inactive | Potency [2]: inactive | Potency [3]: 6.13 µM (active) and 6.68 µM (active) | Potency [4]: 24.4 µM (active) and 15.4 µM (active) and 11.9 µM (active) | Potency [5]: 27.4 µM (active) and 21.7 µM (active) and 18.8 µM (active) | Potency [6]: inactive | Potency [7]: inactive | Potency [8]: inactive | Potency [9]: inactive | Potency [10]: inactive | Potency [11]: 48.6 µM (active) | Potency [12]: inactive | Potency [13]: 48.7 µM (active) and 38.6 µM (active) | Potency [14]: inactive | Potency [15]: inactive | Potency [16]: 48.7 µM (active) and 15.4 µM (active) and 11.9 µM (active) | outcome [19]: inactive | Potency [17]: inactive

CCCCn1cc[n+](C)c1C
Potency [1]: inactive | Potency [2]: inactive | Potency [3]: inactive | Potency [4]: inactive | Potency [5]: inactive | Potency [6]: inactive | Potency [7]: inactive | Potency [8]: inactive | Potency [11]: inactive | Potency [12]: inactive | Potency [13]: inactive | Potency [14]: inactive | Potency [15]: inactive | Potency [16]: inactive

CCCCCCn1cc[n+](C)c1
Potency [1]: inactive | Potency [2]: inactive | Potency [3]: inactive | Potency [4]: inactive | Potency [5]: inactive | Potency [6]: inactive | Potency [7]: inactive | Potency [8]: inactive | Potency [11]: 13.9 µM (active) | Potency [12]: inactive | Potency [13]: inactive | Potency [14]: inactive | Potency [15]: inactive | Potency [16]: inactive and 12.4 µM (active) and 7.57 µM (active)
